Experimental data from PubChem BioAssay.

Experiment: anti-His antibody binders, primary screen, artefact control for SMM control protein annotation, biochemical, small-molecule microarray, 635 nm fluorescence (AID 1128);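 also: score merges feature fluorescence with signal-to-noise for each printed compound spot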
Details: anti-His Alexa647 antibody binding, higher = more signal

Which composite z-score does the source give for `CCCC[C@@H](O)C1=C(C)Cn2c(=O)n(-c3ccccc3)c(=O)n2[C@H]1CO` here?
The composite z-score was -0.237.

With `CCOC(=O)C[C@H]1[C@H](OC(=O)c2cc3ccccc3oc2=O)[C@@H](NC(=O)Cc2ccc(OC)cc2)c2cc(OCCCO)ccc2N1C(=O)Cc1ccc(OC)cc1` as the molecule, how does the composite z-score read?
Its composite z-score is -0.279.

For `COC(=O)C1=CC(CCCO)=CC(c2ccc(CN3CCCC3)cc2)N(C)C=C1C(=O)OC` (stereo unspecified), which composite z-score is on record?
Its composite z-score is 1.73.

For `CCOC(=O)C[C@H]1[C@H](OC(=O)c2ccc(-c3ccccc3)cc2)[C@@H](NC(=O)c2ccc(-c3ccccc3)cc2)c2cc(OCCCO)ccc2N1C(=O)c1ccccc1`, which composite z-score is on record?
The composite z-score was 0.0004.

With `COc1ccc(C(=O)Nc2cccc(CN3C(=O)[C@]4(O[C@H](CC(=O)N(CCO)Cc5ccccc5)[C@@H]([Si](C)(C)c5ccc(OC)cc5)[C@@H]4C)c4ccccc43)c2)cc1` as the molecule, how does the composite z-score read?
The composite z-score was 0.699.

For `O=C(N1CCOCC1)[C@]1(CCS(=O)(=O)c2ccccc2)N=C(c2ccc(OCCCO)cc2)O[C@@H]1c1ccccc1`, which composite z-score is on record?
The composite z-score was 2.94.

For `CC(C)c1ccc(NN2C(C(O)c3ccccc3)C=CC3C(=O)N(c4ccccc4)C(=O)C32)cc1` (stereo unspecified), which composite z-score is on record?
The composite z-score was 0.593.

For `COc1ccc([Si](C)(C)[C@H]2[C@H](CC(=O)N3CCC[C@H]3CO)O[C@@]3(C(=O)N(C)c4c(Br)cc(C)cc43)[C@@H]2C)cc1`, which composite z-score is on record?
The composite z-score was 1.15.

Which composite z-score does the source give for `COCCCNC(=O)[C@]1(Cc2ccccc2N=[N+]=[N-])N=C(c2ccc(OCCCO)cc2)O[C@@H]1c1ccccc1` here?
The composite z-score was 2.96.

With `[N-]=[N+]=NCc1ccccc1[C@H]1OC(c2ccc(OCCCO)cc2)=N[C@@]1(Cc1ccccc1N=[N+]=[N-])C(N)=O` as the molecule, how does the composite z-score read?
The composite z-score was 1.03.

With `C=CC[C@]1(C(=O)NCC(O)CO)N=C(c2ccc(OCCCO)cc2)O[C@H]1c1ccccc1CN=[N+]=[N-]` (stereo partly specified) as the molecule, how does the composite z-score read?
The composite z-score was 2.81.

Which composite z-score does the source give for `C[C@]1(C(=O)NC2CC2)c2ccccc2C(=O)N(Cc2cc(F)cc(C(F)(F)F)c2)[C@H]1c1ccc(CO)cc1` here?
The composite z-score was 1.26.

For `CC(C)N1CC=CC23O[C@@H]4/C=C\CCCOC(=O)C4[C@H]2C(=O)N(C(C)CO)[C@@H]3C1=O` (stereo partly specified), which composite z-score is on record?
The composite z-score was -0.201.

For `CCOC(=O)C[C@H]1[C@H](OC(=O)c2ccccc2-c2ccccc2)[C@@H](NC(=O)CC(C)C)c2cc(OCCCO)ccc2N1C(=O)c1ccccc1`, which composite z-score is on record?
Its composite z-score is -0.229.

Which composite z-score does the source give for `CN(C)CCCCNC(=O)[C@H]1C[C@H]2C(=O)N[C@@H](CCCCN(C)C)C(=O)N2[C@H]1c1ccc(O)cc1` here?
The composite z-score was 1.01.

With `CC(CO)N1C(=O)[C@@H]2[C@H]3C(=O)OCC=C[C@H]3OC23C=CCN(c2ccc4ccccc4c2)C(=O)[C@@H]13` (stereo partly specified) as the molecule, how does the composite z-score read?
Its composite z-score is -0.786.

With `CC(C)N1C(=O)[C@@]2(Cc3ccccc31)c1ccccc1C(=O)N(Cc1ccccc1)[C@H]2c1ccc(CO)cc1` as the molecule, how does the composite z-score read?
Its composite z-score is 2.84.

Which composite z-score does the source give for `CCOC(=O)C1=CC[C@@H](c2ccccc2)N(S(=O)(=O)c2ccc(C)cc2)[C@@H]1C#N` here?
Its composite z-score is 2.09.

Which composite z-score does the source give for `COc1ccc([Si](C)(C)[C@@H]2[C@@H](CC(=O)N(CCO)Cc3ccccc3)O[C@]3(C(=O)N(Cc4cccc(I)c4)c4ccccc43)[C@H]2C)cc1` here?
Its composite z-score is 0.853.

With `CO[C@H]1O[C@H](CO)[C@@H](OC(=O)CCc2ccccc2)[C@@H]2OC(=O)[C@@H](Cc3ccc4ccccc4c3)C/C=C/C[C@H](Cc3ccc4ccccc4c3)C(=O)O[C@@H]12` as the molecule, how does the composite z-score read?
Its composite z-score is 0.0781.

For `O=C1O[C@H](c2ccccc2)[C@H](c2ccccc2)N2[C@H]1[C@@H](C(=O)O)[C@]1(C(=O)Nc3ccccc31)[C@H]2c1ccc(OCCO)cc1`, which composite z-score is on record?
The composite z-score was 1.26.

Which composite z-score does the source give for `O=C1c2ccccc2[C@@]2(Cc3ccccc3N(CC(F)(F)F)C2=O)[C@H](c2ccc(CO)cc2)N1Cc1ccccc1` here?
The composite z-score was -0.713.

Which composite z-score does the source give for `COCCCNC(=O)[C@@]1(Cc2ccccc2I)c2ccccc2C(=O)N(C2CCCCC2)[C@H]1c1ccc(CO)cc1` here?
Its composite z-score is 0.912.

For `COCCOC(=O)N1C(=O)[C@@]2(c3cc(C#CC4(O)CCCCCC4)ccc31)[C@H](C(N)=O)[C@H]1C(=O)O[C@H](c3ccccc3)[C@H](c3ccccc3)N1[C@@H]2c1ccc(OCCO)cc1`, which composite z-score is on record?
Its composite z-score is 2.19.

With `CCCNC(=O)[C@@]1(Sc2ccc(C)cc2)CC(=O)N(Cc2cc(C(F)(F)F)cc(C(F)(F)F)c2)[C@@H]1c1ccc(CO)cc1` as the molecule, how does the composite z-score read?
The composite z-score was 2.59.

With `C=C(CCCC)/C(=C/C[C@@H](OC(C)=O)c1cccc(OCCO)c1)c1cc(C(=O)OC)ccc1OC` as the molecule, how does the composite z-score read?
The composite z-score was 0.57.

For `Cc1cccc([C@H]2C[C@H]3C(Br)=C[C@@]2(CO)C(=O)[C@]32CO2)c1`, which composite z-score is on record?
The composite z-score was 0.338.

For `CCCCN1CC=CC23O[C@@H]4/C=C\CCCOC(=O)C4[C@H]2C(=O)N(CCCCCCO)[C@@H]3C1=O` (stereo partly specified), which composite z-score is on record?
The composite z-score was 0.193.

Which composite z-score does the source give for `C=CCNC(=O)[C@@H]1[C@H]2C(=O)O[C@H](c3ccccc3)[C@H](c3ccccc3)N2[C@H](c2ccc(OCCO)cc2)[C@@]12C(=O)N(C(=O)OCCOC)c1ccccc12` here?
The composite z-score was 1.25.

For `COc1ccc(C(=O)Nc2ccc(CN3C(=O)[C@]4(O[C@H](CC(=O)N(CCO)Cc5ccccc5)[C@@H]([Si](C)(C)c5ccc(OC)cc5)[C@@H]4C)c4ccccc43)cc2)cc1`, which composite z-score is on record?
The composite z-score was 0.122.

With `COC(=O)Cn1c(C(=O)N(C)C)cc2c1C[C@H]1CN(C(=O)c3ccccc3)[C@@](Cc3ccccc3)(C(=O)OC)[C@@H]21` as the molecule, how does the composite z-score read?
The composite z-score was 0.733.

For `CO[C@H]1O[C@H](CO)[C@@H](OC(=O)Nc2cccc(F)c2)[C@H](OC(=O)Nc2ccc3c(c2)OCO3)[C@@H]1OC(=O)Nc1ccc2c(c1)OCO2`, which composite z-score is on record?
Its composite z-score is 2.61.

With `COC(=O)[C@@]1(Cc2ccc(F)cc2)[C@H]2c3cc(C(=O)N(C)C)n(Cc4cccc5ccccc45)c3C[C@H]2CN1C(=O)c1ccccc1` as the molecule, how does the composite z-score read?
The composite z-score was 0.497.

Which composite z-score does the source give for `CCOC(=O)C[C@H]1[C@H](OC(=O)Cc2ccc3c(c2)OCO3)[C@@H](NC(=O)CC(C)C)c2cc(OCCCO)ccc2N1C(=O)c1ccc2ccccc2n1` here?
The composite z-score was 0.212.

Which composite z-score does the source give for `O=C1O[C@H](c2ccccc2)[C@H](c2ccccc2)N2[C@H]1[C@@H](C(=O)N1CCN(c3ncccn3)CC1)[C@]1(C(=O)Nc3ccc(C#CC4(O)CCCCCC4)cc31)[C@H]2c1ccc(O)cc1` here?
The composite z-score was 1.75.

Which composite z-score does the source give for `COC(=O)C[C@H]1O[C@]2(C(=O)N(C)c3ccccc32)[C@@H](C)[C@@H]1[Si](C)(C)c1ccccc1` here?
Its composite z-score is 0.83.
